# Inconclusive results are not listed. Unmarked numbers belong to inactive results. Active and inactive are the calls of the source. The call rests on the fitted dose curve; in most records, active means well fitted cell-killing curve with a large enough effect; inconclusive means small, poorly fitted or top-dose-only effect, or effect the other way; inactive means no such curve, though single readings can be large or run the other way.
# Key:
# [1] = Quantitative High-Throughput drug screen in 47 multiple myeloma cell lines against the NCATS MIPE library collection: KMS28PE_JCRB cell viability assay (AID 1918983); further: nearly all actives have a fitted effect of over 35% in size; further: potency means the concentration at half of the fitted maximal effect
# How it was run: (§1)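 MIPE 4.0 approved/investigational drugs; 500 cells/well; 48 h 37 °C humidified 5% CO2; CTG luminescence readout; DMSO = 100%, media = 0% viability.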
# [2] = Quantitative High-Throughput drug screen in 47 multiple myeloma cell lines against the NCATS MIPE library collection: KMS34_JCRB cell viability assay (AID 1918985); further: nearly all actives have a fitted effect of over 40% in size; further: potency means the concentration at half of the fitted maximal effect
# How it was run: as §1
# [3] = Quantitative High-Throughput drug screen in 47 multiple myeloma cell lines against the NCATS MIPE library collection: OCIMY7_PLB cell viability assay (AID 1918987); further: potency means the concentration at half of the fitted maximal effect; nearly all actives have a fitted effect of over 65% in size
# How it was run: as §1
# [4] = Quantitative High-Throughput drug screen in 47 multiple myeloma cell lines against the NCATS MIPE library collection: OCIMY5_PLB cell viability assay (AID 1918988); further: nearly all actives have a fitted effect of over 65% in size; further: potency means the concentration at half of the fitted maximal effect
# How it was run: as §1
# [5] = Quantitative High-Throughput drug screen in 47 multiple myeloma cell lines against the NCATS MIPE library collection: OPM1_PLB cell viability assay (AID 1918989); further: nearly all actives have a fitted effect of over 40% in size; further: potency means the concentration at half of the fitted maximal effect
# How it was run: as §1
# [6] = Quantitative High-Throughput drug screen in 47 multiple myeloma cell lines against the NCATS MIPE library collection: U266_ATCC cell viability assay (AID 1919864); further: potency means the concentration at half of the fitted maximal effect; nearly all actives have a fitted effect of over 35% in size
# How it was run: as §1
# [7] = Quantitative High-Throughput drug screen in 47 multiple myeloma cell lines against the NCATS MIPE library collection: XG6_PLB cell viability assay (AID 1919865); further: nearly all actives have a fitted effect of over 40% in size; further: potency means the concentration at half of the fitted maximal effect
# How it was run: as §1
# [8] = Quantitative High-Throughput drug screen in 47 multiple myeloma cell lines against the NCATS MIPE library collection: SKMM1_PLB cell viability assay (AID 1919863); details: SKMM1 myeloma viability, CellTiter-Glo ATP, 48 h; viability: hits give low values; further: nearly all actives have a fitted effect of over 35% in size; further: potency means the concentration at half of the fitted maximal effect; on viability: series mostly up to about 46 µM
# How it was run: as §1
# [9] = Quantitative High-Throughput drug screen in 47 multiple myeloma cell lines against the NCATS MIPE library collection: L363_DSMZ cell viability assay (AID 1918984); further: nearly all actives have a fitted effect of over 40% in size
# How it was run: as §1
Structure (SMILES),Potency [1],Potency [2],Potency [3],Potency [4],Potency [5],Potency [6],Potency [7],Potency [8],viability [8],Potency [9]
CC(C)(O)c1cc2nc(-c3cnc(N)nc3)nc(N3CCOCC3)c2s1,0.0372 µM (active),0.0372 µM (active),0.372 µM (active),0.105 µM (active),0.166 µM (active),0.105 µM (active),0.264 µM (active),,,
Cn1c(=O)n(-c2ccc(C(C)(C)C#N)cc2)c2c3cc(-c4cnc5ccccc5c4)ccc3ncc21,0.0526 µM (active),0.0132 µM (active),1.48 µM (active),0.743 µM (active),,,,0.0332 µM (active),,
CNC(=O)c1ccccc1Nc1nc(Nc2ccc(N3CCOCC3)cc2OC)ncc1Cl,0.935 µM (active),0.935 µM (active),0.332 µM (active),1.32 µM (active),5.26 µM (active),,5.9 µM (active),,,
Cc1c(NC(=O)OC[C@@H]2COCCN2)cn2ncnc(Nc3ccc4c(cnn4Cc4cccc(F)c4)c3)c12,16.6 µM (active),,0.59 µM (active),0.0166 µM (active),4.18 µM (active),,0.0372 µM (active),,,
Cc1cn2cc(C(=O)N(C)CCO)cc(N[C@@H]3CCOc4cccc(C)c43)c2n1,inactive,inactive,,inactive,inactive,,inactive,,,
OCc1ccc(-c2ccc(-c3ccc(CO)s3)o2)s1,29.6 µM (active),18.7 µM (active),1.87 µM (active),,6.62 µM (active),3.32 µM (active),16.6 µM (active),,,
c1ccc2c(CCNc3ccc(Nc4ccncc4)cc3)c[nH]c2c1,18.7 µM (active),,8.33 µM (active),20.9 µM (active),18.7 µM (active),20.9 µM (active),23.5 µM (active),29.6 µM (active),,
COc1cc2c(Oc3ccc4[nH]c(C)cc4c3F)ncnc2cc1OCCCN1CCCC1,20.9 µM (active),,6.62 µM (active),23.5 µM (active),5.9 µM (active),,2.35 µM (active),,,
COc1cc(-c2nn(C3CCC(N4CCN(C(C)=O)CC4)CC3)c3ncnc(N)c23)ccc1NC(=O)c1cc2ccccc2n1C (centres undefined),14.8 µM (active),6.62 µM (active),,1.87 µM (active),2.64 µM (active),,1.66 µM (active),14.8 µM (active),,
COC(=O)c1ccc2c(C(=Nc3ccc(N(C)C(=O)CN4CCN(C)CC4)cc3)c3ccccc3)c(O)[nH]c2c1,7.43 µM (active),18.7 µM (active),,7.43 µM (active),2.09 µM (active),18.7 µM (active),0.0469 µM (active),,,
COc1c(OCCCN2CCOCC2)ccc2c3n(c(=NC(=O)c4cnc(N)nc4)nc12)CCN3,0.0645 µM (active),0.257 µM (active),,,0.812 µM (active),0.645 µM (active),,0.162 µM (active),,
O=C(O)CO.[NH2-].[NH2-].[Pt+2],inactive,inactive,,,inactive,,inactive,,,
Cc1cc(CN2CCN(c3c(Br)cnc4nc(-c5ccc(N6CCN(C)CC6)cc5)[nH]c34)CC2)no1,20.9 µM (active),5.9 µM (active),1.05 µM (active),,4.18 µM (active),16.6 µM (active),2.35 µM (active),,,
CC(C)=CCCC(C)=CCCC(C)=CCSc1ccccc1C(=O)O,1.66 µM (active),1.32 µM (active),,1.48 µM (active),14.8 µM (active),0.372 µM (active),4.18 µM (active),2.64 µM (active),,
Cc1cn2c(-c3cn[nH]c3)cnc2c(Nc2ccc(C(=O)N3CCNCC3)cc2F)n1,18.7 µM (active),,10.5 µM (active),,18.7 µM (active),13.2 µM (active),2.96 µM (active),18.7 µM (active),,
CC1(C)CCC(c2ccc(Cl)cc2)=C(CN2CCN(c3ccc(C(=O)NS(=O)(=O)c4ccc(N[C@H](CCN5CCOCC5)CSc5ccccc5)c(S(=O)(=O)C(F)(F)F)c4)cc3)CC2)C1,0.469 µM (active),9.35 µM (active),0.001 µM (active),,5.26 µM (active),14.8 µM (active),11.8 µM (active),,,
O=C(O)C1(Cc2cccc(Nc3nccs3)n2)CCC(Oc2cccc(Cl)c2F)CC1 (centres undefined),,,0.296 µM (active),,0.332 µM (active),,0.209 µM (active),,,
Cc1cc(Nc2cc(CN3CCOCC3)c3nc(C)c(Cc4ccc(Cl)cc4F)n3n2)n[nH]1,,,2.64 µM (active),3.32 µM (active),16.6 µM (active),20.9 µM (active),13.2 µM (active),16.6 µM (active),,
COc1cccc(Nc2c(C(N)=O)cnc3c(C)cc(S(=O)(=O)c4cccc(C(=O)N(C)C)c4)cc23)c1,inactive,,,,inactive,,inactive,,113%,
COC(=O)Nc1ccc(-c2nc(N3CCOCC3)c3cnn(C4CCN(Cc5cccnc5)CC4)c3n2)cc1,,0.059 µM (active),23.5 µM (active),20.9 µM (active),0.0833 µM (active),,0.0118 µM (active),2.09 µM (active),,inactive
CCOC(=O)C1=C(C)NC2=C(C(=O)CC(C)(C)C2)C1c1ccc(-c2ccccc2)cc1 (centres undefined),,18.7 µM (active),3.72 µM (active),20.9 µM (active),16.6 µM (active),26.4 µM (active),,23.5 µM (active),,
CCc1cc2c(cc1N1CCC(N3CCOCC3)CC1)C(C)(C)c1[nH]c3cc(C#N)ccc3c1C2=O,,,1.48 µM (active),,,,,,,

# From PubChem BioAssay (NCATS)
